Results taken from PubChem BioAssay AID686979 (National Center for Advancing Translational Sciences (NCATS), 2013).
Hit rate of the full screen: of about 420,000 compounds, about 50,000 (12%) were called active. Another 26% or so got no clear call; they are omitted. The call rests on the fitted dose curve; in most records, active means well fitted inhibition curve with a large enough effect; inconclusive means small, poorly fitted or top-dose-only effect; inactive means flat fitted curve, though single readings scatter. Shown is part of a subset that was picked to be rich in actives. A call without a number means that no potency is given here.

Experiment: qHTS for Inhibitors of human tyrosyl-DNA phosphodiesterase 1 (TDP1): qHTS in cells in presence of CPT; further: nearly all actives have a fitted effect of over 55% in size
Settings: chicken DT40 Tdp1-/-;hTDP1 cells + 20 nM CPT, ATP luminescence, 48 h; series mostly up to 46.2 µM
Method in brief: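 Chicken DT40 Tdp1-/- cells stably complemented with human TDP1 were seeded at 400 cells/well in medium containing 20 nM camptothecin, exposed to pin-transferred compounds, and grown at 37 °C for at least 48 hr. Viability was read as ATP luminescence.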
Potency means the concentration at half of the fitted maximal effect.

Row | Compound | Potency
1 | O=C(COc1cc2oc(=O)c3c(c2cc1Cl)CCC3)NCCCN1CCOCC1 | inactive
2 | CCCc1nc(SCC(=O)N2CCCC2)c2c(=O)n(C)c(=O)n(C)c2n1 | inactive
3 | COc1cc([N+](=O)[O-])ccc1NC(=O)CN1CCCC1 | inactive
4 | CC1(C(=O)NNC(=S)NCC2CCCO2)CC1(Cl)Cl (stereo unspecified) | 18.4 µM (active)
5 | O=C(c1ccc2c(c1)N(Cc1ccc(F)cc1)C(=O)CS2)N1CCOCC1 | inactive
6 | COc1cc(C(=O)N2CCN(C3CCC(C)CC3)CC2)cc(OC)c1OC (stereo unspecified) | inactive
7 | CCCCn1c(SCC(=O)NCC2CCCO2)nc2ccc(N3CCOCC3)cc2c1=O (stereo unspecified) | inactive
8 | Nn1c(SCC(=O)NC2CCCC2)nnc1-c1ccccc1F | inactive
9 | FC(F)(F)c1ccc2nnc(-c3c(Cl)cccc3Cl)n2c1 | inactive
10 | Cc1cccc(NC(=S)NC(=O)c2ccc(Br)o2)c1 | inactive
11 | Cc1cc[n+](C2CCCCC2)cc1 | 15.8 µM (active)
12 | CCOC(=O)n1c(SCC(=O)N(CC)CC)nc2ccccc21 | inactive
13 | Cc1ccsc1C(=O)NCCc1ccco1 | inactive
14 | O=S(=O)(Cc1ccc(Cl)cc1Cl)c1ccc(Cl)cc1 | 0.82 µM (active)
15 | COc1ccc(OCC(=O)NCCS(=O)(=O)N2CCN(c3ccc(F)cc3)CC2)cc1 | inactive
16 | C=CC1=C(C(=O)O)N2C(=O)[C@@H](NC(=O)/C(=N/OCC(=O)O)c3csc(N)n3)[C@H]2SC1 | inactive
17 | COc1ccc(Nc2ccc([N+](=O)[O-])cn2)cn1 | inactive
18 | O=C1CCC[C@@H]2C[C@@]3(C[C@@H]4CCN1[C@H]24)Nc1ccccc1NC3=NCc1ccccc1 | inactive
19 | CCCn1c(C)cc(-c2csc(NC(=O)CCc3nc4ccccc4c(=O)[nH]3)n2)c1C | 23.1 µM (active)
20 | COc1ccc(NC(=O)CN2C(=O)CSc3ccc(S(=O)(=O)N4CCC(C)CC4)cc32)cc1 | inactive
21 | O=C(/C=C/c1ccc(Cl)cc1)Nc1ccc(S(=O)(=O)Nc2ncccn2)cc1 | inactive

Row | Compound | Potency
22 | C/C(=N/NC(=O)CCc1ccccc1)c1ccco1 | inactive
23 | Cc1cc(Br)cn2c(Cc3ccccc3C(F)(F)F)c(-c3ccc(Cl)cc3)nc12 | inactive
24 | Cc1ccc(Cl)c(OCC(=O)N2CCc3ccccc3C2)c1 | inactive
25 | O=C(CNC(=O)c1ccccc1)Oc1ccc([N+](=O)[O-])cc1 | inactive
26 | CO/N=C/c1cn(-c2ccc(Cl)cc2)nn1 | inactive
27 | Cc1cccc(C)c1NC(=O)CN(C)C(=O)CCC(=O)c1ccccc1 | inactive
28 | CCOC(=O)C(C)Sc1nnc(CSc2nc3nc(C)cc(C)n3n2)o1 (stereo unspecified) | inactive
29 | CCN1C(=O)[C@H]2[C@@H](c3ccc(C)cc3)N3C(=O)N(c4cccc(Br)c4)C(=O)[C@@]3(CC)[C@H]2C1=O | inactive
30 | COc1ccc(CCNC(=O)c2cc(-c3ccc4c(c3)OCO4)on2)cc1OC | inactive
31 | COc1ccccc1OCCNC(=O)CCNC(=O)c1ccccc1Cl | inactive
32 | COc1ccc(-c2nn(CC(=O)NC3CCCC3)c3c2cnc2ccc(F)cc23)cc1 | inactive
33 | COc1ccc(OCC(=O)N2CCOCC2)cc1 | inactive
34 | Cc1ccc(Nc2nnc(SC(C)C(=O)NC3CC3)s2)cc1 (stereo unspecified) | inactive
35 | O=S(=O)(/N=C(/Nc1ccccn1)c1ccccc1)c1ccc(Cl)cc1 | inactive
36 | CC(C)N(Cc1nnc(-c2ccc(Cl)cc2)o1)C(=O)C1=COCCO1 | 9.2 µM (active)
37 | COC(=O)c1ccc(NC(=O)CSc2nncc3ccc(OC)c(OC)c23)cc1 | inactive
38 | CCOC(=O)N1CCN(C(=O)c2ccc(S(=O)(=O)c3ccc(C)cc3)c(NC(C)=O)c2)CC1 | inactive
39 | CN(CC(=O)NCCN1CCOCC1)S(=O)(=O)c1ccc(F)cc1 | inactive
40 | Cc1cccc(C(=O)OCC(=O)Nc2ccc(F)cc2)c1 | inactive
41 | Cc1ccc(S(=O)(=O)c2cc3c(=O)n4cccc(C)c4nc3n(CCc3ccccc3)c2=N)cc1C | inactive
42 | C=Cn1c(C(=O)O)ccc1-c1ccc(OC)cc1 | inactive

Row | Compound | Potency
43 | O=C(Cn1c(-c2cscn2)nc2ccccc21)Nc1ccc(Cl)cc1 | 5.8 µM (active)
44 | COc1ccc(Cl)cc1C=CC=NNC(=O)c1ccncc1 | inactive
45 | O=C(Cc1cc(=O)[nH][nH]1)N/N=C/c1ccccc1[N+](=O)[O-] | inactive
46 | CCC1CCc2c(sc(NC(C)=O)c2C#N)C1 (stereo unspecified) | inactive
47 | Cc1cc(=O)oc2cc(OC(C)C(=O)NCCc3ccc(S(N)(=O)=O)cc3)ccc12 (stereo unspecified) | inactive
48 | CCOc1ccc2[nH]c3nc(SCC(=O)NC4CCCC4)nnc3c2c1 | 5.17 µM (active)
49 | CN(c1ccccc1)S(=O)(=O)c1cccc(C(=O)NNC(=O)c2ccncc2)c1 | inactive
50 | O=C(Nc1ccc(Cl)cc1)c1cc2nc(C3CC3)cc(C(F)(F)F)n2n1 | inactive
51 | CCN(CC(=O)NCc1ccc(F)cc1)S(=O)(=O)c1ccc(Cl)s1 | inactive
52 | CCc1nc2onc(C)c2c(=O)n1CC(=O)O | inactive
53 | Cc1cn(C)c(CC(=O)NCc2ccccc2)c1C(=O)O | inactive
54 | Cc1ccc(CCNC(=O)Cn2c(-c3cccs3)cc3cc(F)ccc32)cc1 | 18.4 µM (active)
55 | O=C(Nc1ccc(Cl)c(Cl)c1)N1CC=C(c2ccccc2)CC1 | 23.1 µM (active)
56 | O=C(c1ccc(Cl)c(S(=O)(=O)N2CCCCCC2)c1)N1CCN(c2ccc(O)cc2)CC1 | 18.4 µM (active)
57 | Cc1cccc(C(=O)Nc2ccc(-c3nc4ccccc4s3)c(C)c2)c1 | inactive
58 | CN(CC(=O)Nc1cccc(F)c1)C(=O)CC1CCCC1 | inactive
59 | CCOC(=O)CNc1nc(Cl)nc(Nc2ccc(OC)cc2OC)n1 | inactive
60 | COc1ccccc1-c1cnn2c(N3CCOCC3)cc(C)nc12 | inactive
61 | O=C(Nc1ccc(Cl)cc1)C1c2cccc[n+]2CC(=O)N1Cc1ccc2c(c1)OCO2 (stereo unspecified) | 1.3 µM (active)
